Test results taken from PubChem BioAssay (NCATS).
Results filed as inconclusive are left out. Calls of active or inactive are those of the source. Unless noted, calls come from the whole dose curve; as a rule, active = well fitted curve in the direction sought with a large enough effect; inconclusive = small, poorly fitted or top-dose-only effect, or another doubt; inactive = no such curve, though single readings can be large; an effect the other way counts as inactive or inconclusive.

Tests used:
[1] = molecular target: Lysosomal acid glucosylceramidase (Homo sapiens) (UniProt P04062); experiment: Glucocerebrosidase-p2 (AID 348; in the data active = potency below about 10 µM; note: potency is the fitted concentration of half-maximal effect); conditions: purified GBA, blue fluorogenic substrate, 40 min
In short: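 Normal human glucocerebrosidase (0.2 nM) with blue fluorogenic substrate (80 uM final) in citrate/phosphate pH 5.9 with 10mM sodium taurocholate, 0.01% tween-20; 40 min RT, NaOH/glycine stop; fluorescence Ex 365/Em 440; AC50 from a titration from 0.6 nM upwards.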

[2] = AP1 Signaling Pathway (AID 357; active = well fitted curve in either direction with a large enough effect, not every such curve was filed as active;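 note: ME-180 reporter cells stimulated with EGF at its EC50 level; % is set by controls: 0 for no effect and ±100 for the full control effect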); conditions: ME-180 AP-1-bla reporter, EGF-induced, beta-lactamase ratio, 5 h; at 7.69 µM (top of the series) unless noted
In short: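 A ratiometric CCF4 readout (405 nm excitation; 460 and 530 nm emission) quantified AP-1-driven beta-lactamase in ME-180 cells after 5 h with compound and EC50 EGF; AC50 values were derived for activators and inhibitors.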

[3] = NFAT Signaling Pathway (AID 444; active = well fitted curve in either direction with a large enough effect, not every such curve was filed as active;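 note: carbachol stimulus at about its EC50 of 1 µM final; % is set by controls: 0 for no effect and ±100 for the full control effect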); conditions: Jurkat NFAT-bla M1, carbachol, beta-lactamase ratio, 5 h; at 7.69 µM (top of the series) unless noted
In short: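 Read-out: CCF4 FRET ratio (460 nm/530 nm) after 1 h RT dye loading, used for %activity and AC50 from titration series. Cells: Jurkat NFAT-β-lactamase/M1 line, treated with compound plus 1 uM carbachol for 5 h, 37 °C.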

[4] = Stat Signaling Pathway (AID 446; active = well fitted curve in either direction with a large enough effect, not every such curve was filed as active;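 note: ME-180 cervical cancer cells given 40 pM IL-6 alongside compound; SIE-controlled beta-lactamase reporter measured as 460/530 nm FRET emission ratio; % is set by controls: 0 for no effect and ±100 for the full control effect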); conditions: ME-180 (cervical carcinoma) SIE beta-lactamase reporter, IL-6 stimulated, 5 h; at 7.69 µM (top of the series) unless noted
In short: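 Overnight-plated ME-180 cells bearing a STAT Inducible Element beta-lactamase reporter; 5 h co-exposure to compound and 40 pM IL-6; values normalized to 300 pM IL-6 and 125 nM JAK inhibitor controls.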

[5] = molecular target: Glucocorticoid receptor (Homo sapiens) (UniProt P04150); experiment: GR-GFP Redistribution (AID 450;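 active = compounds whose dose series gives a full or clear partial fitted curve of increased nuclear translocation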; note: potency is the fitted concentration of half-maximal effect); conditions: U2OS GR-GFP nuclear translocation, laser cytometry, 2 h
[6] = molecular target: Glucocorticoid receptor (Homo sapiens) (UniProt P04150); experiment: GR-EFC Redistribution (AID 451; calls by dose curve; note: potency is the fitted concentration of half-maximal effect); conditions: CHO-K1 GR-EFC translocation, beta-gal luminescence, 2 h
In short: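 Translocation of GR-ED fusion to nuclear EA restores b-gal, read by luminescence after 1 h room-temperature detection. Engineered CHO-K1 biosensor cells, 1,000/well, exposed 2 h at 37 C to titrations up to 46 uM final.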

[7] = molecular target: Mitogen-activated protein kinase 10 (Mus musculus) (UniProt Q61831); experiment: JNK3 AlphaScreen Assay (AID 530; active = well fitted curve in either direction with a large enough effect, not every such curve was filed as active;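 note: kinase came from lysate of stimulated human HepG2 cells; signal reports phosphorylation of biotinylated GST-cJun 1-79 at Ser73 with 10 µM ATP; % is set by controls: 0 for no effect and ±100 for the full control effect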); conditions: JNK3 lysate, c-Jun phosphorylation; series mostly up to 57.1 µM
In short: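 Kinase buffer: 20 mM Tris-HCl pH 7.6, 10 mM MgCl2, 1 mM DTT, 0.1 mM Na3VO4, 0.01% Tween-20; ATP 10 uM. Substrate biotin-GST-cJun(1-79), enzyme from activated HepG2 lysates. Detection by Ser73 phospho-antibody AlphaScreen.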

[8] = molecular target: 3',5'-cyclic-AMP phosphodiesterase 4B (Homo sapiens) (UniProt Q07343); experiment: qHTS Assay for Inhibitors of PDE-IV (AID 607; active = well fitted activation curve with a large enough effect in the main read-out, with a control signal flat, not every such curve was filed as active; note: % of control where 0% means no effect); conditions: HEK293 ACTOne CNG channel cells, membrane potential fluorescence; series mostly up to 22.9 µM
In short: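 Live HEK293 cells with a modified cyclic nucleotide-gated (CNG) channel report intracellular cAMP via membrane-potential dye fluorescence (ex 535/em 590 nm). Endogenous PDE-IV was targeted. Compounds were tested at up to 22.9 uM final; RO 20-1724 100 uM served as control.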

[9] = molecular target: Cytochrome P450 3A4 (Homo sapiens) (UniProt P08684); experiment: qHTS Assay for Activators of Cytochrome P450 3A4 (AID 885); conditions: recombinant CYP3A4, Luciferin-PPXE luminescence, 60 min; series mostly up to 57.1 µM; note: nearly all actives have a fitted effect of over 65% in size
In short: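 Using 20nM recombinant human CYP3A4 in potassium phosphate (200mM), substrate Luciferin-PPXE at 25uM, luminescent luciferin detection followed a 60-min RT NADPH reaction; data scaled to 57 uM ketoconazole.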

[10] = qHTS Assay for Lipid Storage Modulators (AID 1519; calls by dose curve); conditions: Drosophila S3 cells, BODIPY lipid droplet/cell ratio, laser cytometry, cells loaded with oleic acid; for activity change, negative = inhibition: at 57.5 µM (top of the series)
In short: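 Cells seeded at 5,000 per well were treated with compounds over a concentration series and loaded with oleic acid (400 uM, as added). Lipid droplet fluorescence (488 nm excitation, 500-530 nm channel) was read by laser-scanning cytometry and normalized to 20 uM Triacsin C.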

[11] = molecular target: Dual specificity protein kinase CLK4 (Homo sapiens) (UniProt Q9HAZ1); experiment: qHTS Assay for Inhibitors of CDC-like Kinase 4 (Kinase-Glo Assay) (AID 1770); conditions: recombinant Clk4, Kinase-Glo ATP depletion luminescence; series mostly up to 66.7 µM; note: nearly all actives have a fitted effect of over 65% in size; note: potency is the fitted concentration of half-maximal effect
In short: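 25 nM Clk4 with 100 uM RS repeat peptide and 1 uM ATP (final) in Tris pH7.5, 10 mM MgCl2, 4.5 h at room temperature. Remaining ATP measured by Kinase-Glo luciferase luminescence.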

[12] = molecular target: Dual specificity protein kinase CLK4 (Homo sapiens) (UniProt Q9HAZ1); experiment: qHTS Assay for Inhibitors of CDC-like Kinase 4 (ADP-Glo Assay) (AID 1771); conditions: recombinant CLK4, ADP-Glo luminescence; series mostly up to 80 µM; note: nearly all actives have a fitted effect of over 70% in size; note: potency is the fitted concentration of half-maximal effect
In short: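 In this ADP-Glo format, 1 uM ATP and 100 uM RS peptide served as substrates for 25 nM Clk4 in Mg2+/EGTA/DTT/Triton buffer; reactions ran 1 hr at room temperature before luminescent ADP quantification.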

[13] = molecular target: Dual specificity protein kinase CLK4 (Homo sapiens) (UniProt Q9HAZ1); experiment: qHTS Assay for Inhibitors of CDC-like Kinase 4 (ADP-FP Assay) (AID 1795); conditions: Transcreener ADP fluorescence polarization; series mostly up to 50 µM; note: nearly all actives have a fitted effect of over 60% in size; note: potency is the fitted concentration of half-maximal effect
In short: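 Recombinant Clk4 (6.25 nM) phosphorylated 100 uM RS repeat peptide with 1 uM ATP in 25 mM Tris pH 7.5, 10 mM MgCl2, 0.5 mM EGTA, 2.5 mM DTT, 0.01% Triton X-100 for 1 h. ADP was detected by Transcreener ADP2 competitive fluorescence polarization after 30 min at room temperature.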

[14] = molecular target: Ubiquitin carboxyl-terminal hydrolase 1 (Homo sapiens) (UniProt O94782); experiment: Inhibitors of USP1/UAF1: Pilot qHTS (AID 504865); conditions: purified USP1/UAF1, Ub-rhodamine cleavage fluorescence; series mostly up to 54.9 µM;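 note: rhodamine fluorescence freed from ubiquitin-rhodamine substrate followed over time; top concentration of the series differs between compounds; % is set by controls: 0 for no effect and ±100 for the full control effect; nearly all actives have a fitted effect of over 35% in size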
In short: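 USP1/UAF1 complex at 1 nM preincubated 15 min at room temperature with compound, then Ub-Rho substrate added at 150 nM final. Fluorescence (480/540 nm) read kinetically in 50 mM HEPES pH 7.8, 0.5 mM EDTA, 1 mM TCEP, 0.1 mg/ml BSA, 0.01% Tween-20.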

[15] = Primary qHTS for small molecule stabilizers of the endoplasmic reticulum resident proteome: Secreted ER Calcium Modulated Protein (SERCaMP) assay (AID 1508630); conditions: SH-SY5Y GLuc-SERCaMP (Gaussia luciferase released on ER calcium loss) secretion, thapsigargin, luminescence; series mostly up to 38.4 µM; note: % is set by controls: 0 for no effect and ±100 for the full control effect
In short: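 The SH-SY5Y reporter protocol was run at 3 concentrations up to 38.3 uM (primary) or 11 concentrations (follow-up): 16 h compound, 100 nM thapsigargin for 4 h, then extracellular luciferase luminescence.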

[16] = molecular target: Cytochrome P450 1A2 (Homo sapiens) (UniProt P05177); experiment: p450-cyp1a2 (AID 410; calls by dose curve; note: potency is the fitted concentration of half-maximal effect); conditions: recombinant CYP1A2, luciferin-ME demethylation, luminescence; series mostly up to 57 µM
In short: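 Read-out is luminescence from luciferin produced by CYP1A2 demethylation of Luciferin-ME (100uM, at Km). Detection reagent stopped the 60 min NADPH-dependent reaction; signals were normalized to 57 uM furafylline.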

[17] = measured here: cell count channel max response
[18] = measured here: lipid channel max response

Chain of Ubiquitin carboxyl-terminal hydrolase 1 (Homo sapiens) (O94782 whole entry, looked up): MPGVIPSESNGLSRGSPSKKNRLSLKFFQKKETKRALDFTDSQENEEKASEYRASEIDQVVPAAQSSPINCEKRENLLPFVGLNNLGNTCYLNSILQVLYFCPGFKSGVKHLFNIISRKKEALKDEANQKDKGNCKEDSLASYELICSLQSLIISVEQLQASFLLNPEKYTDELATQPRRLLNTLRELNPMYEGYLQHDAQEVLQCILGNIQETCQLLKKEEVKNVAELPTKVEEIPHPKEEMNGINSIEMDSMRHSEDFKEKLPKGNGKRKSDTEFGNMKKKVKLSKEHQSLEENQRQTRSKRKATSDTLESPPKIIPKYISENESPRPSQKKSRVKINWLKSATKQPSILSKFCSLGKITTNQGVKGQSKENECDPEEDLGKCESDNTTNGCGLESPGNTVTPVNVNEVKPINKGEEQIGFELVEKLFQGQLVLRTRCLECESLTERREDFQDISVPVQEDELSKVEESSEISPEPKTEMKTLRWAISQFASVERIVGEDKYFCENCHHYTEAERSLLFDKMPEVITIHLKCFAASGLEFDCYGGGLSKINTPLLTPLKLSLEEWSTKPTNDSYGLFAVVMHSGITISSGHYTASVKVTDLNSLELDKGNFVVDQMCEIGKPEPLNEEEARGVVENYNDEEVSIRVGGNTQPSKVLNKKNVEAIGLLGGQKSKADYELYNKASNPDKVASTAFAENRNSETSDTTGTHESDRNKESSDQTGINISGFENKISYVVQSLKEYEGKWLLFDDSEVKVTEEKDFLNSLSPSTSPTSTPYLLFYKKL
Chain of 3',5'-cyclic-AMP phosphodiesterase 4B (Homo sapiens) (Q07343 whole entry, looked up): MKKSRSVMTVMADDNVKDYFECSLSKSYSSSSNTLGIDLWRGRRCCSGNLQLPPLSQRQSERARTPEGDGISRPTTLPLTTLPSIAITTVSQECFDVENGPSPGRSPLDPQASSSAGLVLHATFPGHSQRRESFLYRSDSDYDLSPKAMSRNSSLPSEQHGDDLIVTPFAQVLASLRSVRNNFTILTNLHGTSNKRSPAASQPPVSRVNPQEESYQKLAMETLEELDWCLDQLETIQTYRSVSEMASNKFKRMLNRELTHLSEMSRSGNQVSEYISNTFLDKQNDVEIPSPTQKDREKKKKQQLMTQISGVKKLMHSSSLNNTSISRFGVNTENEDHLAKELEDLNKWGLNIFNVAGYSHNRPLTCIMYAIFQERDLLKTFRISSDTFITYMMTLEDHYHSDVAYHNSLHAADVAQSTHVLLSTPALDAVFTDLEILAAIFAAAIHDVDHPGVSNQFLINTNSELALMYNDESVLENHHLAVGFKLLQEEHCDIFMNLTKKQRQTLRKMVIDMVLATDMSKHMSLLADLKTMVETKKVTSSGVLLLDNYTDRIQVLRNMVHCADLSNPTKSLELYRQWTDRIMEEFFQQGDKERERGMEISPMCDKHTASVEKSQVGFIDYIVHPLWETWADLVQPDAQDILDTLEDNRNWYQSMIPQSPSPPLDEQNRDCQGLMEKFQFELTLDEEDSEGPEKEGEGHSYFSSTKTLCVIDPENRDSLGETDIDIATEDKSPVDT
Chain of Dual specificity protein kinase CLK4 (Homo sapiens) (Q9HAZ1 whole entry, looked up): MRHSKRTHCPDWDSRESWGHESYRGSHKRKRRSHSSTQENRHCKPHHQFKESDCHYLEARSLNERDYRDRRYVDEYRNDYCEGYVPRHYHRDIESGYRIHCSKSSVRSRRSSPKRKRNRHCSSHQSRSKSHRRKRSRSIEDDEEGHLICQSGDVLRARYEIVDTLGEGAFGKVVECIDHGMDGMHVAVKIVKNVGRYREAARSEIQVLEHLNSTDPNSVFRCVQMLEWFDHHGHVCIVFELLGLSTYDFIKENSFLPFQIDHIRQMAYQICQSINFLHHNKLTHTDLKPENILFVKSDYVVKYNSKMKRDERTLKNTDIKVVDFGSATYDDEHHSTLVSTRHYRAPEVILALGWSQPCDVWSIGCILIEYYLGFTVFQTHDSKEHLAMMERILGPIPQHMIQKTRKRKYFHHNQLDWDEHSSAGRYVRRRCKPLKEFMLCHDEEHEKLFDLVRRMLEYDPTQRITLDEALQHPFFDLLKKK
Chain of Lysosomal acid glucosylceramidase (Homo sapiens) (P04062 whole entry, looked up): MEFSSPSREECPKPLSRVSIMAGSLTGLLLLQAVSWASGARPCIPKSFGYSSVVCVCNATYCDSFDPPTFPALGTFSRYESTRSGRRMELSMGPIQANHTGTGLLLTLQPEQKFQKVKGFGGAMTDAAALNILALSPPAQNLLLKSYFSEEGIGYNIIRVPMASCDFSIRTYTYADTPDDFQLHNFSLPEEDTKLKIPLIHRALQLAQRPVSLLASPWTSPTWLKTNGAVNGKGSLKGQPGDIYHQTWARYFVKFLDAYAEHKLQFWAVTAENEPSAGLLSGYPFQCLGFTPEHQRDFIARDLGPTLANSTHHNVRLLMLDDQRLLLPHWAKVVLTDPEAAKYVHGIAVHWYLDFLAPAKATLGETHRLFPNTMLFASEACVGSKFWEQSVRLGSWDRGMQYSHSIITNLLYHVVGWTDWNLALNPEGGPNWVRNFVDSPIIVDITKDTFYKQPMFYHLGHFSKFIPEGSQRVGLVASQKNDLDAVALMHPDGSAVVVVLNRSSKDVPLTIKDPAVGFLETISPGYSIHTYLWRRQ
Chain of Glucocorticoid receptor (Homo sapiens) (P04150 whole entry, looked up, the tested form may be a part): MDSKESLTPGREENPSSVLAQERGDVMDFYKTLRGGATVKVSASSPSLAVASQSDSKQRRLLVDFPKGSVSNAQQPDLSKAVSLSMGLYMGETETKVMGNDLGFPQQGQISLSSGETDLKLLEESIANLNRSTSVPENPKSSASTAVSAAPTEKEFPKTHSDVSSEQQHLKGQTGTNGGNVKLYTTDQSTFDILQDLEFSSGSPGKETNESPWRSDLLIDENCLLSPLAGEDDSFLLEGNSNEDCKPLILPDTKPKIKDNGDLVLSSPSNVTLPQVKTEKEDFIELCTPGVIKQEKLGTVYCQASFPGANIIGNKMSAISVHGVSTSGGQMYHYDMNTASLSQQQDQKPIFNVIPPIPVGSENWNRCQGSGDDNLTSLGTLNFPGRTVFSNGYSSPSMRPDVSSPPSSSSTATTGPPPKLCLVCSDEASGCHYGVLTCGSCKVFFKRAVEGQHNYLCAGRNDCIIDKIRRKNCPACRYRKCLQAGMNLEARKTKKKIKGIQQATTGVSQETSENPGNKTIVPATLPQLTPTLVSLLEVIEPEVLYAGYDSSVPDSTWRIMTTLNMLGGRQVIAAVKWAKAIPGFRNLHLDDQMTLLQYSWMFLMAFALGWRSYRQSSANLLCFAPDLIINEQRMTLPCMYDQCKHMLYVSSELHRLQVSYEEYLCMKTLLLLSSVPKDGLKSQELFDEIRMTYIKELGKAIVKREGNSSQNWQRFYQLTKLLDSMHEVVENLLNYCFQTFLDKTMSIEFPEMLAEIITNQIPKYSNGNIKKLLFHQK
Chain of Cytochrome P450 3A4 (Homo sapiens) (P08684 whole entry, looked up): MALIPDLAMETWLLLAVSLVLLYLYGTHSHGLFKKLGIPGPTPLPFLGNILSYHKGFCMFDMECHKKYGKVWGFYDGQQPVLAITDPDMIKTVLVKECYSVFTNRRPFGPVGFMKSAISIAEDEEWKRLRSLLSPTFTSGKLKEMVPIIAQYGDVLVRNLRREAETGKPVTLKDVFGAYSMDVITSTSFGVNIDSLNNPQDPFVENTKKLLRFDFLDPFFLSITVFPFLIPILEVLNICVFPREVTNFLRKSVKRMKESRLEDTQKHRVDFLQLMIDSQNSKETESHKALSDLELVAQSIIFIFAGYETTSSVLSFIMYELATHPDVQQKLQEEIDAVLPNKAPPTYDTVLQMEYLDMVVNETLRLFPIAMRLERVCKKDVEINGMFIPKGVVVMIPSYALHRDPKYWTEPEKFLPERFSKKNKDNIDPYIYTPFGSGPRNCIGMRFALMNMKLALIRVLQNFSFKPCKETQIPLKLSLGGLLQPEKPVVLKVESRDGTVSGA
Chain of Cytochrome P450 1A2 (Homo sapiens) (P05177 whole entry, looked up): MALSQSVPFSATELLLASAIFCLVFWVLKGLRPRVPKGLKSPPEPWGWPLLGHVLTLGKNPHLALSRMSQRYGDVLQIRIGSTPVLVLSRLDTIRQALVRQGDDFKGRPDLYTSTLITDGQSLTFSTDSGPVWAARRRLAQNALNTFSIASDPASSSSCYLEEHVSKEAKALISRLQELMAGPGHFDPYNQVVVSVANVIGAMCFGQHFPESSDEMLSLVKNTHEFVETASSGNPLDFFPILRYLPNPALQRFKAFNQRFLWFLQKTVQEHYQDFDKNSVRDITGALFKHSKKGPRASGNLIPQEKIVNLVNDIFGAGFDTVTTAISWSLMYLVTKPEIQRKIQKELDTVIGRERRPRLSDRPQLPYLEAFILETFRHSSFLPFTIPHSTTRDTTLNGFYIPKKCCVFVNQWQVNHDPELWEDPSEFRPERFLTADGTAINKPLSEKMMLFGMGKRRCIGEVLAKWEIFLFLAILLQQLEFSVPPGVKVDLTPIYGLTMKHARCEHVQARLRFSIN

Structure (SMILES)	Potency [1]	activity change, negative = inhibition [2]	activity change, negative = inhibition [3]	activity, negative = inhibition [4]	Potency [5]	Potency [6]	outcome [7]	Potency [8]	Potency [9]	activity change, negative = inhibition [10]	max response [10, 17] [%]	max response [10, 18] [%]	Potency [11]	Potency [12]	Potency [13]	Potency [14]	Potency [15]	Potency [16]
Cc1nc2cnc(N3CCOCC3)nc2n(C2CC2)c1=O	> 11.4 µM (inactive)	-11.6% (inactive)	-11.7% (inactive)	-3.09% (inactive)	> 9.22 µM (inactive)	> 46 µM (inactive)	inactive	inactive	inactive	7% (inactive)	18	23.9	inactive	inactive	inactive	inactive	inactive	–
COc1cccc(Cn2c(=O)c(C)nc3cnc(Nc4ccccc4)nc32)c1	> 11.4 µM (inactive)	-15.3% (inactive)	–	-3.72% (inactive)	> 9.22 µM (inactive)	> 46 µM (inactive)	inactive	inactive	–	0.284% (inactive)	11.6	9.21	inactive	inactive	inactive	inactive	inactive	–
COCCNc1ncnc2ccc(-c3cccnc3)cc12	> 11.4 µM (inactive)	–	–	18% (inactive)	> 46 µM (inactive)	> 46 µM (inactive)	inactive	inactive	inactive	5.11% (inactive)	-1.43	-8.04	12.6 µM (active)	12.6 µM (active)	10 µM (active)	inactive	inactive	0.2 µM (active)
COCCn1c(=O)c(-c2cn(C)c3ccccc23)nc2cnc(Oc3cccc(Cl)c3)nc21	> 11.4 µM (inactive)	-7.97% (inactive)	5.68% (inactive)	3.06% (inactive)	> 9.22 µM (inactive)	–	–	inactive	–	-4.01% (inactive)	23.7	16.7	inactive	inactive	inactive	inactive	inactive	–
CCNc1ncc2nc(-c3ccc(OC)cc3)c(=O)n(C[C@H]3CCCO3)c2n1	> 11.4 µM (inactive)	-5.93% (inactive)	–	–	> 9.22 µM (inactive)	> 46 µM (inactive)	inactive	–	–	-3.19% (inactive)	8.2	0.991	inactive	inactive	inactive	inactive	inactive	–
O=c1c(CCc2ccccc2)nc2cnc(N3CCOCC3)nc2n1Cc1cccs1	> 11.4 µM (inactive)	-2.34% (inactive)	-3.56% (inactive)	2.46% (inactive)	> 9.22 µM (inactive)	> 46 µM (inactive)	inactive	–	–	8.99% (inactive)	7.22	18.4	inactive	inactive	inactive	–	inactive	–
